# PubChem BioAssay (Tox21)
# Several values for one entry are separate records, joined by “and”; a condition that tells them apart may be missing. Equal entries are not always repeated. A number with no mark means an inactive call. Results filed as inconclusive are left out. A call without a number means that no potency is given here. Activity calls are given as the source filed them. Unless noted, calls come from the whole dose curve; as a rule, active = well fitted curve in the direction sought with a large enough effect in the repeat runs; inconclusive = weak or mixed curves; inactive = no such curve, though single readings can be large; an effect the other way counts as inactive or inconclusive.
# Legend:
# [1] = qHTS assay to identify small molecule antagonists of the estrogen receptor alpha (ER-alpha) signaling pathway using the BG1 cell line in the presence of 0.1 nM 17-beta-estradiol - cell viability counter screen (AID 1259241); note: nearly all actives have a fitted effect of over 40% in size; note: potency is the fitted concentration of half-maximal effect
# In short: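 Cells were plated and left 24 hr, compounds in DMSO were pinned in, 17beta-estradiol was added to 0.1 nM final, and after 22 hr CellTiter-Fluor reagent was added for 30 min before fluorescence was read.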
# [2] = qHTS assay to identify small molecule antagonists of the androgen receptor (AR) signaling pathway using the MDA cell line in the presence of 0.5 nM R1881 - cell viability counter screen (AID 1259242); note: nearly all actives have a fitted effect of over 45% in size; note: potency is the fitted concentration of half-maximal effect
# In short: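 Fluorescence from CellTiter-Fluor, which reports protease activity of live cells, was read 30 min after reagent addition to MDA-kb2 cells that had been incubated 16 hr with compound and 0.5 nM R1881.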
# [3] = biological target: Estrogen receptor (Homo sapiens) (UniProt P03372); assay: qHTS assay to identify small molecule antagonists of the estrogen receptor alpha (ER-alpha) signaling pathway using the BG1 cell line in the presence of 0.1 nM 17-beta-estradiol (AID 1259244); note: nearly all actives have a fitted effect of over 50% in size
# Sequence of Estrogen receptor (Homo sapiens) (P03372 whole entry, looked up): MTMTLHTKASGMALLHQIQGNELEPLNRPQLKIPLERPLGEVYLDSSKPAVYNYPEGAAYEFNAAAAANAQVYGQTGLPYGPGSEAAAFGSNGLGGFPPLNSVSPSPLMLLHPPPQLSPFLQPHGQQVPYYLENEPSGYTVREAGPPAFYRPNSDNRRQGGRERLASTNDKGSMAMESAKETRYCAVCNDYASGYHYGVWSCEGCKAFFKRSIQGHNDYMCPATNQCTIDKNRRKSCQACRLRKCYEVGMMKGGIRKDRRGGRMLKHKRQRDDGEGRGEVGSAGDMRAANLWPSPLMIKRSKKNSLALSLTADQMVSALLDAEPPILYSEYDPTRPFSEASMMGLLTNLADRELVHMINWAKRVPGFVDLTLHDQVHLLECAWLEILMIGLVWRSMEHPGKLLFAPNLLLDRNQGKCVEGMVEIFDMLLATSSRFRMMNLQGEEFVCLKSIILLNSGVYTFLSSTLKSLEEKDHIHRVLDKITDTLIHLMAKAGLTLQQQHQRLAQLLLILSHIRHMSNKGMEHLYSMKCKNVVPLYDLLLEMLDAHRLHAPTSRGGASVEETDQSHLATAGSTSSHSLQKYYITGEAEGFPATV
# In short: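 Quantitative high-throughput screen in VM7Luc4E2 cells: compound plus 0.1 nM E2 (final), 22 h, 37C, 5% CO2; ONE-Glo added, 30 min room temperature, luminescence measured.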
# [4] = qHTS assay to identify small molecule HDAC inhibitors (AID 1259364); note: nearly all actives have a fitted effect of over 45% in size; note: potency is the fitted concentration of half-maximal effect; for activity change, negative = inhibition: top concentration of the series differs between compounds
# In short: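 Endogenous HDAC class I/II activity was measured in wild-type HCT-116 cells by HDAC-Glo luminescence after 2 h compound treatment.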
# [5] = qHTS assay to identify small molecule HDAC inhibitors - cell viability counter screen (AID 1259365); note: series mostly up to about 92 µM; nearly all actives have a fitted effect of over 50% in size
# In short: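 Counter screen in wild-type HCT-116 cells: compounds dissolved in DMSO are pin-transferred onto overnight-plated cells and left 2hr at 37C. ATP-based CellTiter-Glo luminescence then measures viable cells.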
# [6] = qHTS assay to identify small molecule agonists of the sonic hedgehog signaling (Shh) pathway - cell viability counter screen (AID 1259366); note: nearly all actives have a fitted effect of over 50% in size; note: potency is the fitted concentration of half-maximal effect
# In short: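 Cells are plated at 2,000 per well and left 4hr at 37C, 5% CO2 before compound addition. After 23hr of treatment, CellTiter-Fluor reagent is added for 1hr at 37C and fluorescence is measured.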
# [7] = qHTS assay to identify small molecule agonists of the sonic hedgehog signaling (Shh) pathway (AID 1259368; calls by dose curve; note: nearly all actives have a fitted effect of over 15% in size; note: potency is the fitted concentration of half-maximal effect;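 for activity change: NIH/3T3-derived 3T3Gli1-Luc cells carrying a stable Gli1-driven firefly luciferase reporter; series mostly up to about 92 µM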)
# In short: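 Luminescent signal was taken as a measure of Gli1-controlled luciferase expression in stably transfected NIH/3T3-derived cells that had been treated for 24 hr with compounds delivered in DMSO.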
# [8] = biological target: Estrogen receptor beta (Homo sapiens) (UniProt Q92731); assay: qHTS assay to identify small molecule agonists of the estrogen receptor beta (ER-beta) signaling pathway (AID 1259377; active = well fitted activation curve with a large enough effect in the signal ratio in the repeat runs, not every such curve was filed as active; the % refers to the signal ratio)
# Sequence of Estrogen receptor beta (Homo sapiens) (Q92731 whole entry, looked up, the tested form may be a part): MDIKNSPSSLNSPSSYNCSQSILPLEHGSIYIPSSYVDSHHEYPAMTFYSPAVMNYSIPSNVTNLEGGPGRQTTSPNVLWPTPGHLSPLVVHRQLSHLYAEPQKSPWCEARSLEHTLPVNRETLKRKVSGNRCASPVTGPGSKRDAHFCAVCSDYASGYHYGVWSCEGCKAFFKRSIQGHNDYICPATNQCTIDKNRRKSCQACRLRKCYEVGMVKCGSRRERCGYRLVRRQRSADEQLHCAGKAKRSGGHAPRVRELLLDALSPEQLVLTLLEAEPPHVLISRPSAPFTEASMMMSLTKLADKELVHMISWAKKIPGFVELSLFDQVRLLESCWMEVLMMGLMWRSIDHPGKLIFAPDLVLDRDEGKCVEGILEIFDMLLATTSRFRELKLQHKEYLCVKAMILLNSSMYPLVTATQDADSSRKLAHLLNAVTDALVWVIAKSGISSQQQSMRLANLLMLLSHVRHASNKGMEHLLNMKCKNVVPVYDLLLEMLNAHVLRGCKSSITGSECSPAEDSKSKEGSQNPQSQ
# In short: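 Agonist mode cell assay in GripTite HEK293T cells expressing an ER-beta fusion that drives beta-lactamase from an Upstream Activator Sequence; 16 hr compound exposure at 37C, then 2 h LiveBLAzer B/G FRET substrate at room temperature, fluorescence read-out.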
# [9] = biological target: Estrogen receptor beta (Homo sapiens) (UniProt Q92731); assay: qHTS assay to identify small molecule antagonists of the estrogen receptor beta (ER-beta) signaling pathway (AID 1259378; active = well fitted inhibition curve with a large enough effect in the signal ratio in the repeat runs, not every such curve was filed as active; the % refers to the signal ratio; note: potency is the fitted concentration of half-maximal effect)
# In short: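 ER-beta-UAS-bla HEK293T cells in 2% charcoal-stripped FBS medium treated with compound plus 1nM final 17-beta-estradiol for 16 hr at 37C. Beta-lactamase reporter read by FRET substrate fluorescence after 2 hours at room temperature.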
# [10] = qHTS assay to identify small molecule agonists of the androgen receptor (AR) signaling pathway in the presence of an antagonist - cell viability counter screen (AID 1259379);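 note: MDA-kb2 human breast cancer cells carrying an MMTV luciferase reporter; series mostly up to about 92 µM; nearly all actives have a fitted effect of over 25% in size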
# In short: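 In MDA-kb2 cells (human breast carcinoma, MMTV-luciferase), compounds at 15 concentrations plus 3.0uM nilutamide; 16 hr, 37C, 0% CO2; CellTiter-Fluor fluorescence read for viability.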
# [11] = qHTS assay to identify small molecule antagonists of the estrogen receptor beta (ER-beta) signaling pathway - cell viability counter screen (AID 1259382); note: nearly all actives have a fitted effect of over 55% in size; note: potency is the fitted concentration of half-maximal effect; for activity change, negative = cytotoxicity: series mostly up to about 92 µM
# In short: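 Tox21 10K library tested in qHTS format on ER-beta-bla HEK293T cells stimulated with 1nM E2; 16 hr treatment at 37C. Same-well CellTiter-Glo luminescence served as the cell viability measure.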
# [12] = biological target: Estrogen receptor (Homo sapiens) (UniProt P03372); assay: qHTS assay to identify small molecule agonists of the estrogen receptor alpha (ER-alpha) signaling pathway in the presence of an antagonist (AID 1259383; calls by dose curve; note: top concentration of the series differs between compounds; nearly all actives have a fitted effect of over 15% in size)
# In short: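 In VM7Luc4E2 cells, 4,000 per well, compounds at 15 concentrations were co-incubated 22hr at 37C with 10.0nM final ICI-182,780. Luminescence from the stably transfected 4×ERE-luciferase reporter was recorded 30min after ONE-Glo addition.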
# [13] = qHTS assay to identify small molecule antagonists of the sonic hedgehog signaling (Shh) pathway - cell viability counter screen (AID 1259367); note: nearly all actives have a fitted effect of over 55% in size
# In short: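 Seed 3T3 Gli1-Luc cells at 2,000 per well; incubate 4 hr; add compound in DMSO, then conditioned medium; incubate at 37C with 5% CO2; add CellTiter-Fluor after 23 hr; read fluorescence 1 hr later.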
# [14] = qHTS assay to identify small molecule antagonists of the sonic hedgehog signaling (Shh) pathway (AID 1259369; calls by dose curve; note: nearly all actives have a fitted effect of over 45% in size; note: potency is the fitted concentration of half-maximal effect)
# In short: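 Screening used 3T3Gli1-Luc cells at 2,000 per well, compounds delivered in DMSO, and conditioned medium as agonist stimulus; plates incubated 24hr at 37 C and 5% CO2 before a 30min luciferase step.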
# [15] = qHTS assay to identify small molecule agonists or antagonists of the thyroid stimulating hormone receptor (TSHR) signaling pathway - wild type cell line counter screen (AID 1259384; calls by dose curve)
# In short: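 Wild-type Hek293 cells, 800/well, 18 h at 37C, then compound with Ro20-1724 for 30 min RT. cAMP by HTRF (cAMP-d2/anti-cAMP cryptate), 1 h RT, fluorescence read. 15 concentrations, triplicates.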
# [16] = biological target: Thyrotropin receptor (Homo sapiens) (UniProt P16473); assay: qHTS assay to identify small molecule antagonists of the thyroid stimulating hormone receptor (TSHR) signaling pathway (AID 1259385; calls by dose curve; note: nearly all actives have a fitted effect of over 20% in size)
# Sequence of Thyrotropin receptor (Homo sapiens) (P16473 whole entry, looked up): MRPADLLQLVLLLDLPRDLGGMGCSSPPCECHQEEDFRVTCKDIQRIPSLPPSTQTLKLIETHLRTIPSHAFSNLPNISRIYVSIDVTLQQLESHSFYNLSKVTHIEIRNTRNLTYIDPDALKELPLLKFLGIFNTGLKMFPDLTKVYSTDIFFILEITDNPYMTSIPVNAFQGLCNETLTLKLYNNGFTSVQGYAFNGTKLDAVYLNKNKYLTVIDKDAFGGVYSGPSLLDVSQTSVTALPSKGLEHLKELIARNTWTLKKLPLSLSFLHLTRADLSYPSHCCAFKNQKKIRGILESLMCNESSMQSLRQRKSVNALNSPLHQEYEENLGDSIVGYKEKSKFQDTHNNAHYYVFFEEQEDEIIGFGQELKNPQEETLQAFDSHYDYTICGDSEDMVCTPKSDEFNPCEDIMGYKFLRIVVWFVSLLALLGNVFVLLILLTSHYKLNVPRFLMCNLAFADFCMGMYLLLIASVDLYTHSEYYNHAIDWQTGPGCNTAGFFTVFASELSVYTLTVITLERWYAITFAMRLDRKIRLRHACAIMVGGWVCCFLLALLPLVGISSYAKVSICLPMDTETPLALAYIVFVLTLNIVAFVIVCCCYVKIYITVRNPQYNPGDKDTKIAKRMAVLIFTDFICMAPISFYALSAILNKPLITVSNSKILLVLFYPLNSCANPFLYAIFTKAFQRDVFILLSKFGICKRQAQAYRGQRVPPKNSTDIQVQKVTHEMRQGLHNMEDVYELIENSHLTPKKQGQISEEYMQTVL
# In short: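 TSHR-HEK293 cells (800/well) plated 18 h, then compounds with Ro20-1724 and TSH at 1.5 ng/mL final, 30 min at room temperature. cAMP quantified by HTRF (cAMP-d2/anti-cAMP-cryptate, 1 h); 15 concentrations in triplicate.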
# [17] = qHTS assay to identify small molecule agonists of the estrogen receptor beta (ER-beta) signaling pathway - cell viability counter screen (AID 1259380); note: nearly all actives have a fitted effect of over 30% in size; note: potency is the fitted concentration of half-maximal effect
# In short: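 Viability of ER-beta-UAS-bla HEK293T cells was determined by CellTiter-Glo luminescence following 16 hr treatment with test compounds at 37C.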
# [18] = qHTS assay to identify small molecule phospholipidosis (PLD) inducers (AID 1259344; active = well fitted curve in the direction sought with a large enough effect; an effect the other way counts as inactive or inconclusive)
# In short: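 Quantitative HTS in HepG2: compound plus LipidTOX Red dye for 24 h, paraformaldehyde fixation with Hoechst 33342, widefield high-content imaging; amiodarone as positive and DMSO as negative control.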
smiles,measurement,setting,value
c1ccc(SSc2ccccc2)cc1,Potency,[1],inactive
same,Potency,[2],inactive
same,Potency,[3],inactive
same,Potency,[4],inactive
same,Potency,[5],inactive
same,Potency,[6],inactive
same,Potency,[7],inactive
same,Potency,[8],inactive
same,Potency,[9],inactive
same,Potency,[10],inactive
same,Potency,[11],inactive
same,Potency,[12],inactive
OC1CCCc2ccccc21 (configuration not stated),Potency,[1],inactive
same,Potency,[2],inactive
same,Potency,[3],inactive
same,Potency,[4],inactive
same,Potency,[5],inactive
same,Potency,[6],inactive
same,Potency,[13],inactive
same,Potency,[7],inactive
same,Potency,[14],inactive
same,Potency,[10],inactive
same,Potency,[11],inactive
same,Potency,[12],inactive
same,outcome,[15],inactive
same,Potency,[16],inactive
C#Cc1ccc(-c2ccccc2F)cc1,Potency,[1],inactive
same,Potency,[2],inactive
same,Potency,[3],inactive
same,Potency,[4],inactive
same,Potency,[5],inactive
same,Potency,[6],inactive
same,Potency,[13],inactive
same,Potency,[7],inactive
same,Potency,[14],inactive
same,Potency,[10],inactive
same,Potency,[17],inactive
same,Potency,[11],inactive
same,Potency,[12],inactive
same,outcome,[15],inactive
same,Potency,[16],inactive
CC(C)(C)c1csc(-c2cc3cc(OCc4ccccc4CC(=O)O)ccc3o2)n1,Potency,[1],inactive
same,Potency,[2],inactive
same,Potency,[3],inactive
same,Potency,[4],inactive
same,Potency,[5],inactive
same,Potency,[6],inactive
same,Potency,[7],inactive
same,Potency,[14],inactive
same,Potency,[8],inactive
same,Potency,[17],4.86 µM (active)
same,Potency,[11],27.3 µM (active)
same,Potency,[12],inactive
same,outcome,[15],inactive
COc1cc(/C=C/c2ccccc2)oc(=O)c1,Potency,[1],inactive
same,Potency,[2],inactive
same,Potency,[3],inactive
same,Potency,[4],11.2 µM (active)
same,Potency,[5],inactive
same,Potency,[6],inactive
same,Potency,[13],inactive
same,Potency,[7],2.52 µM (active)
same,Potency,[14],inactive
same,Potency,[10],inactive
same,Potency,[11],inactive
same,Potency,[12],inactive
same,outcome,[15],inactive
same,Potency,[16],inactive
O=C(O)c1ccc2cc(C(=O)O)ccc2c1,Potency,[1],inactive
same,Potency,[2],inactive
same,Potency,[3],inactive
same,Potency,[5],inactive
same,Potency,[6],inactive
same,Potency,[7],inactive
same,Potency,[14],inactive
same,Potency,[8],inactive
same,Potency,[9],inactive
same,Potency,[10],inactive
same,Potency,[17],inactive
same,Potency,[11],inactive
same,Potency,[12],inactive
same,outcome,[15],inactive
COc1cccc2c1C(=O)c1c(O)c3c(c(O)c1C2=O)C[C@@](O)(C(C)=O)C[C@@H]3O[C@H]1C[C@H](N)[C@H](O)[C@H](C)O1,Potency,[1],30.8 µM (active) and 13.3 µM (active)
same,Potency,[2],48.9 µM (active)
same,PLD induction,[18],-3.33% [at 7.66 µM]
same,Potency,[4],inactive
same,Potency,[5],inactive
same,Potency,[6],615 nM (active) and 2.11 µM (active)
same,Potency,[7],inactive
same,Potency,[14],0.0194 µM (active)
same,Potency,[9],4.22 µM (active)
same,Potency,[11],inactive
CC(C)(C)C1CCC(=O)CC1,Potency,[1],inactive
same,Potency,[2],inactive
same,Potency,[3],inactive
same,Potency,[4],inactive
same,Potency,[5],inactive
same,Potency,[6],inactive
same,Potency,[7],inactive
same,Potency,[14],30.6 µM (active)
same,Potency,[8],inactive
same,Potency,[9],inactive
same,Potency,[11],inactive
same,Potency,[12],inactive
same,outcome,[15],inactive
same,Potency,[16],inactive
O=C(O)CN(CCN(CC(=O)O)CC(=O)O)CC(=O)O,"activity change, negative = cytotoxicity",[1],-6% [at 3.27 µM]
same,"viability change, negative = cytotoxic",[2],4.5% [at 3.26 µM]
same,Potency,[18],inactive
same,"activity change, negative = inhibition",[4],2.84% [at 3.27 µM]
same,"activity change, negative = cytotoxicity",[5],0.173% [at 3.27 µM]
same,"viability change, negative = cytotoxic",[6],3.2% [at 3.27 µM]
same,"viability change, negative = cytotoxic",[13],-2.72% [at 3.27 µM]
same,activity change,[7],"0.474% [at 3.27 µM, hits give high values]"
same,"activity change, negative = inhibition",[14],12.7% [at 3.27 µM]
same,"activity change, negative = cytotoxicity",[10],-0.833% [at 3.27 µM]
same,"activity change, negative = cytotoxicity",[17],0.439% [at 3.32 µM]
same,"activity change, negative = cytotoxicity",[11],2.74% [at 3.27 µM]
same,cAMP activity change,[15],-0.412% [at 3.27 µM]
same,"activity change, negative = inhibition",[16],1.34% [at 3.27 µM]
CCCC(=O)OCOC(=O)C1=C(C)NC(C)=C(C(=O)OC)C1c1cccc(Cl)c1Cl (configuration not stated),Potency,[1],inactive
same,Potency,[2],inactive
same,Potency,[3],inactive
same,Potency,[4],inactive
same,Potency,[5],inactive
same,Potency,[6],inactive
same,Potency,[13],inactive
same,Potency,[7],inactive
same,Potency,[14],inactive
same,Potency,[10],inactive
same,Potency,[17],inactive
same,Potency,[11],inactive
same,Potency,[12],inactive
same,outcome,[15],inactive
same,Potency,[16],inactive
Nc1nc(N)nc(-c2cc(Cl)ccc2Cl)n1,Potency,[1],inactive
same,Potency,[2],inactive
same,Potency,[18],inactive
same,Potency,[4],inactive
same,Potency,[5],inactive
same,Potency,[6],inactive
same,Potency,[13],inactive
same,Potency,[7],inactive
same,Potency,[14],inactive
same,Potency,[10],inactive
same,Potency,[11],inactive
OCC(F)(F)F,Potency,[1],inactive
same,Potency,[2],inactive
same,Potency,[4],inactive
same,Potency,[5],inactive
same,Potency,[6],inactive
same,Potency,[13],inactive
same,Potency,[7],inactive
same,Potency,[8],inactive
same,Potency,[9],inactive
same,Potency,[17],inactive
same,Potency,[11],inactive
same,outcome,[15],inactive
same,Potency,[16],inactive
CCCCOC(=O)CC,Potency,[1],inactive
same,Potency,[2],inactive
same,Potency,[4],inactive
same,Potency,[5],inactive
same,Potency,[6],inactive
same,Potency,[13],inactive
same,Potency,[7],inactive
same,Potency,[14],inactive
same,Potency,[9],inactive
same,Potency,[10],inactive
same,Potency,[17],inactive
same,Potency,[11],inactive
same,outcome,[15],inactive
same,Potency,[16],inactive
Clc1ccnc(Cl)n1,Potency,[1],inactive
same,Potency,[2],inactive
same,Potency,[4],inactive
same,Potency,[5],inactive
same,Potency,[6],inactive
same,Potency,[7],inactive
same,Potency,[8],inactive
same,Potency,[10],inactive
same,Potency,[17],inactive
same,Potency,[11],inactive
same,Potency,[12],inactive
same,outcome,[15],inactive
same,Potency,[16],inactive
O=[N+]([O-])c1ccc(F)c(Cl)c1,Potency,[1],inactive
same,Potency,[2],inactive
same,Potency,[4],inactive
same,Potency,[5],inactive
same,Potency,[6],inactive
same,Potency,[13],inactive
same,Potency,[7],inactive
same,Potency,[14],inactive
same,Potency,[8],inactive
same,Potency,[9],inactive
same,Potency,[10],inactive
same,Potency,[17],inactive
same,Potency,[11],inactive
same,outcome,[15],inactive
same,Potency,[16],inactive
O=C1OC2(c3ccc(O)cc3Oc3cc(O)ccc32)c2ccc(N=C=S)cc21,Potency,[1],inactive
same,Potency,[2],inactive
same,Potency,[4],inactive
same,Potency,[5],inactive
same,Potency,[13],inactive
same,Potency,[7],inactive
same,Potency,[14],inactive
same,Potency,[17],inactive
same,Potency,[11],inactive
same,outcome,[15],inactive
same,Potency,[16],inactive
